In the library only some 9.2% were active in any assay of this set; here they are far more common.
NPC1 promoter act = NPC1 promoter activation; Huh7 NPC1 promoter luciferase reporter, 24 h; Potency, µM (highest dose often 9.22 µM), hits mostly activators; hit rate 2.4% among 320,000; AID 485313; note: nearly all actives have a fitted effect of over 60% in size
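Stable NPC1-promoter luciferase Huh7 line; cpd (DMSO) 24 h, 37 °C, 5% CO2; Amplite luciferase reagent 10 min RT; luminescence readout. qHTS format.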
ELG1 genotox = inducers of genotoxicity in HEK293T ELG1-luciferase cells | HEK293T ELG1-luciferase reporter, luminescence, 16 h | Potency, µM (highest dose often 46 µM), usual class: activators | hit rate 1.3% among 330,000 | AID 504466; note: nearly all actives have a fitted effect of over 60% in size
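Quantitative HTS format in 1536-well plates. HEK293T ELG1-luciferase reporter cells receive test compound and are incubated 16 hr at 37 °C, 5% CO2; ONE-Glo added, 30 min room temperature, then luminescence read.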
FLuc modulator = counter-screen for miR-21 project: firefly luciferase inhibitors or activators. hit rate 6.9% among 360,000. P08659. AID 588342. Potency, µM (top dose mostly 57.5 µM), hits mostly inhibitors. purified FLuc, Km substrates, luminescence inhibition; note: nearly all actives have a fitted effect of over 55% in size
Target sequence (P08659 whole entry, looked up): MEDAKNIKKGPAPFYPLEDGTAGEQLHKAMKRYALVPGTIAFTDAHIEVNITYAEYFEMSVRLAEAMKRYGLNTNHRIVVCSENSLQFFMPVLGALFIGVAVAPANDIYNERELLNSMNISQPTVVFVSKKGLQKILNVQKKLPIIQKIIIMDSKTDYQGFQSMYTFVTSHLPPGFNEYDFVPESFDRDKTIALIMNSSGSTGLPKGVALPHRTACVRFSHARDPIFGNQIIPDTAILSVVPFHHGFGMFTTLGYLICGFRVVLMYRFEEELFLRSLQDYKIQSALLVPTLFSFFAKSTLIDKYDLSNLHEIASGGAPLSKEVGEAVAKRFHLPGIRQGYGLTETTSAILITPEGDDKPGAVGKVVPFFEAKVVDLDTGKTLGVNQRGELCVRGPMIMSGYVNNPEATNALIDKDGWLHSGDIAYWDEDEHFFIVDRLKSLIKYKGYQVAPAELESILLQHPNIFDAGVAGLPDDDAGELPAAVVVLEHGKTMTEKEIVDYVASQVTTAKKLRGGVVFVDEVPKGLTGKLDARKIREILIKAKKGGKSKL
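Purified P. pyralis luciferase (10nM final) with 10uM D-luciferin and 10uM ATP (Km levels) in 50mM Tris acetate pH 7.5, 10mM Mg acetate, 0.01% Tween-20, 0.05% BSA; qHTS 6-point titration, ~60 µM downward; luminescence read.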
Rab9 promoter act = Rab9 promoter activation | Huh7 Rab9 promoter-luciferase reporter, luminescence, 24 h | Potency, µM (series often up to 9.22 µM), actives largely listed as activators | hit rate 2.8% among 320,000 | AID 485297; note: nearly all actives have a fitted effect of over 60% in size
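Rab9 promoter-driven luciferase in stably transfected Huh7 cells; 1500 cells/well rested 2 h, exposed to compound in DMSO for 24 h at 37 °C, 5% CO2. Luminescence read 10 min after adding luciferase reagent at ambient temperature.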
SMN2 splice up = SMN2 splice variant enhancement. HEK293 SMN2-luciferase splicing reporter, luminescence, 30-36 h. Potency, µM (top dose mostly 46.1 µM), hits mostly activators. hit rate 2.8% among 210,000; note: nearly all actives have a fitted effect of over 55% in size
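HEK293 cells carry an SMN2 minigene-luciferase reporter in which exon 7 inclusion puts luciferase in frame. Cells were seeded at 2000 cells/well, attached for 10-12 hours, then exposed to compounds for 30-36 hours at 37C before ONE-Glo luminescence.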
ELG1 repair inh = ELG1-dependent DNA repair inhibition; HEK293T ELG1-luciferase reporter, luminescence, 16 h; DNA damage induced by 5-fluorouridine; Potency, µM (series often up to 46.1 µM), usual class: inhibitors; hit rate 2.3% among 330,000; AID 504467; note: nearly all actives have a fitted effect of over 55% in size
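Luminescence from the luciferase reporter, measured 30 min after ONE-Glo reagent at room temperature, was the read-out. Beforehand, 2,000 cells per well were exposed for 16 hr at 37 °C to 5-fluorouridine together with compound or vehicle.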
Numbers stand for hits; – = inactive; ? = inconclusive; · = no result shown; [ ] = dose if it differs, or a comment. Calls come from the whole dose curve; as a rule, active = well fitted curve in the direction sought with a large enough effect; inconclusive = small, poorly fitted or top-dose-only effect, or another doubt; inactive = no such curve, though single readings can be large; an effect the other way counts as inactive or inconclusive.

SMILES	NPC1 promoter act	ELG1 genotox	FLuc modulator	Rab9 promoter act	SMN2 splice up	ELG1 repair inh
O=C(Nc1ccc(NC(=O)c2cccs2)cc1)c1ccccc1	?	?	–	4µM	·	?
O=C(Nc1cccc(F)c1)Nc1ccccn1	3.2µM	–	13µM	2.8µM	–	?
Cc1cccc(N2CCN(C(c3ccccc3)c3nnc(-c4ccccc4F)o3)CC2)c1C (stereo unspecified)	·	·	?	·	–	·
CCc1nnc(NS(=O)(=O)c2ccc(Nc3ccc([N+](=O)[O-])c4nonc34)cc2)s1	–	–	15µM	–	–	–
COc1ccc(CNC(=O)c2ccc3ccccc3n2)cc1	–	–	27µM	–	·	?
Cc1ccc(S(=O)(=O)Nc2ccnc3ccccc23)cc1	–	–	–	–	–	–
COc1ccc(CN2CCNC(=O)C2CC(=O)NC2CCCC2)c(C)c1C (stereo unspecified)	–	–	–	–	·	–
COc1ccc(CCNC(=O)C(=O)NCC2OCCN2S(=O)(=O)c2ccc(Br)cc2)cc1OC (stereo unspecified)	–	–	–	–	–	20.6µM
COC(=O)c1ccc(NC(=S)NNC(=O)c2ccccc2)cc1	–	–	23.9µM	–	·	–
CCCCc1nc2cc(C(=O)N3CCN(c4nc(C)cnc4C)CC3)ccc2o1	?	–	15.1µM	?	·	?
O=C1CC(c2ccc3c(c2)OCCO3)Oc2ccc([N+](=O)[O-])cc21 (stereo unspecified)	?	0.65µM	0.27µM	0.56µM	·	?
Cc1ccc(C)c(NC(=O)c2cc(-c3cc(C)ccc3O)n[nH]2)c1	2µM	?	3µM	–	·	?
CNc1cccc2c1C(=O)c1ccccc1C2=O	–	?	9.5µM	?	?	?
CCOC(=O)NC(=O)c1cn(N(C)c2ncc(C(F)(F)F)cc2Cl)c(=O)[nH]c1=O	–	–	–	–	–	–
CSc1nnc2c3c4c(sc3nc(-n3nc(C)cc3C)n12)COC(C)(C)C4	–	–	–	–	·	13µM
O=C(Nc1ccc(Cl)cc1)Nc1cccc2nsnc12	?	?	4.8µM	?	·	?
CN1CCCN(C(=O)c2cccc3ccccc23)CC1	–	–	–	–	·	–
Clc1ccc(CN2CCc3nc(Nc4ccc5c(c4)OCCO5)ncc3C2)cc1	·	·	–	·	·	·
COC(=O)c1ccc(N2C(=O)C3CC=CC(C)C3C2=O)cc1 (stereo unspecified)	–	–	–	–	–	–
Cc1nc(NC(=O)c2ccccc2)sc1-c1csc(NCc2ccccc2)n1	–	–	?	–	–	21µM
CCOc1ccccc1Nc1nnc(SCC(=O)Nc2ccc3[nH]c(=O)[nH]c3c2)s1	–	–	–	–	–	?
O=C(Nc1cccc(/C=C/c2ccccn2)c1)c1cc(Cl)ccn1	?	?	19µM	2.8µM	·	?
COC(=O)c1nnn(CC(=O)Nc2c(C)cccc2C)c1N	·	·	–	·	–	·
CC(C)Cc1ccc(/C=C/C(=O)N2CCCCC2)cc1	2.51µM	–	7.57µM	0.891µM	11.2µM	?
Cc1ccc(NC(=O)Cn2c(-c3cncs3)nc3ccccc32)c(Br)c1	·	·	–	·	–	·
SMILES	NPC1 promoter act	ELG1 genotox	FLuc modulator	Rab9 promoter act	SMN2 splice up	ELG1 repair inh
Cc1cc(C(=O)N(C)Cc2ccc(Br)cc2)no1	–	–	–	–	–	–
N#CC(Sc1ccccn1)c1ccc(Cl)cc1Cl (stereo unspecified)	–	–	?	–	–	–
CC/C(=N\Nc1nncc2ccccc12)c1ccc(F)cc1	?	16.4µM	12µM	?	·	?
CNS(=O)(=O)c1cn(CC(=O)Nc2ccc(OC)c(Cl)c2)cc1S(=O)(=O)NC	·	·	–	·	·	·
CCOC(=O)c1cn2nc(Oc3ccccc3)ccc2n1	2.2µM	?	15µM	2.8µM	·	?
COc1ccc(/C=C2/N=C(c3cccs3)OC2=O)cc1OC(C)C	–	–	6.7µM	–	–	–
O=C(Nc1ccc(-c2csc(Nc3ccccc3)n2)cc1)c1ccccc1	–	–	13.5µM	–	·	–
O=C1CSc2ccc(C(=O)NCCc3ccc(Cl)cc3Cl)cc2N1	·	–	·	·	·	26µM
CCOc1ccc(-c2cn3c(n2)sc2cc(C(=O)NCCCN4CCCCCC4)ccc23)cc1	·	·	–	·	·	·
O=C(Nc1ccc(F)cc1Cl)c1ccc2c(=O)n3c(nc2c1)CCC3	3.2µM	–	–	3.5µM	·	?
CN(C)S(=O)(=O)c1cccc(NC(=O)c2ccc(COc3ccccc3)cc2)c1	–	–	?	–	·	11.6µM
COc1ccccc1-c1cnn2c(NCc3ccccc3)cc(C)nc12	–	–	17µM	–	·	–
COc1ccc(-c2cc(COc3ccccc3)on2)cc1	?	?	11µM	4µM	?	?
CC(=O)C1=C(O)C(=O)N(c2ccc(Br)cn2)C1c1ccc(F)cc1 (stereo unspecified)	2.2µM	?	–	4µM	–	?
Cc1ccc2cccc(OCC(=O)N3CC(C)CC(C)C3)c2n1 (stereo unspecified)	–	–	–	–	–	–
Nc1ccccc1C(=O)NCc1ccc(F)cc1	–	–	–	–	–	–
COc1ccc(C2NN=C(c3c[nH]c4ccccc34)C2O)cc1 (stereo unspecified)	–	–	?	–	·	?
Cc1cc(NC(=O)c2cc(-c3ccc(C)s3)nc3ccccc23)no1	–	–	?	–	–	–
O=C1C=C(N(CCO)Cc2ccccc2)c2ccccc2C1=O	–	–	–	–	–	8.2µM
CCOC(=O)c1cc(-c2ccccc2)sc1N	–	–	21µM	?	?	?
CN1CCN(c2ccc(-c3cc(O)c4ncccc4c3)cc2)CC1	–	·	6.01µM	?	·	·
Cc1ccc(-n2nc3c(=O)n(CC(=O)NC4CCCCC4)nc(C)c3c2C)cc1	–	–[9.26 µM]	–	–	·	–
O=C(c1ccco1)N1CCN(c2ncccn2)CC1	–	–	–	–	–	?
Cc1ccc(NC(=O)c2ccccc2OCC(=O)c2ccccc2)cc1	–	–	13µM	–	–	–
CCc1cc2cc(C(=O)N3CCN(Cc4ccccc4)CC3)sc2s1	·	·	17µM	·	–	·
SMILES	NPC1 promoter act	ELG1 genotox	FLuc modulator	Rab9 promoter act	SMN2 splice up	ELG1 repair inh
CCn1nc(C(=O)OCC(=O)c2ccc3c(c2)OCCO3)c2ccccc2c1=O	–	–	2.4µM	–	–	–
CC(C)(C)C(=O)Nc1ccccc1C(=O)OCc1cc(=O)n2ccsc2n1	·	·	–	·	·	·
N#CC1=C2SCN(c3ccccc3)CN2C(=O)CC1c1c(Cl)cccc1Cl (stereo unspecified)	–	–	11µM	–	–	?
O=C(Cn1cnc2c(nnn2-c2ccccc2)c1=O)N1CCCc2ccccc21	–	–	–	–	–	?
O=C(Nc1cccc(F)c1)Nc1cnccn1	–	–	–	–	·	–
COc1ccccc1CNC(=O)c1c2c(nc3ccccc13)C(=O)N(C1CCCCC1)C2	·	·	–	·	·	·
CCN(CC)c1ccc(NC(=O)/C=C\c2ccccc2Cl)cc1	–	7.3µM	2.7µM	–	?	?
Cc1cc(N2CCCCC2)n2ncc(-c3ccccc3)c2n1	0.45µM	?	0.27µM	0.32µM	–	?
